Measurements published in PubChem BioAssay AID651658 (Broad Institute, 2012).
Out of some 340,000 compounds screened, about 5,100 (1.5%) were called active. This excerpt belongs to a sample that is enriched for actives. Unmarked numbers belong to inactive results.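 Rule for the calls: active = mean Tm shift, scaled 0 neutral to 100 positive control, at about 1.3% or above, every replicate too (limit read from the data); inconclusive = no clear call, values can overlap the other calls; inactive = the rest.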

molecular target: Fibroblast growth factor 22 (Homo sapiens) (UniProt Q9HCT0); assay: FGF22 ligand-induced thermal stabilization – biophysical, thermal shift, single point, FGF22 synaptogenesis inhibitor project, primary screen (AID 651658); details: recombinant FGF22 thermal shift, SYPRO orange fluorescence; at 9.99 µM; hits give high values; percent of sucrose octasulfate shift, DMSO zero
Sequence (Q9HCT0 whole entry, looked up): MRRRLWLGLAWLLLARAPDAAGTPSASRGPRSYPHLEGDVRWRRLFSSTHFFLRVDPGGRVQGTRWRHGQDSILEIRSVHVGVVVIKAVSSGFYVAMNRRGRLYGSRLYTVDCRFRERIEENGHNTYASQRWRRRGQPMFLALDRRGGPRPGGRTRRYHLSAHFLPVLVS

First: COc1ccccc1C#Cc1cnc2c(c1)C(=O)N([C@H](C)CO)C[C@H](C)[C@H](CN(C)S(=O)(=O)c1cn(C)cn1)O2
Second: CCCC#Cc1cnc2c(c1)C(=O)N([C@H](C)CO)C[C@H](C)[C@H](CN(C)C(=O)Cc1ccncc1)O2
The activity (Tm shift, normalised) of the first is higher: 0.666% for the first, 0.077% for the second.

First: CC(C)[C@@H]1COCn2nncc2CCCC(=O)N1
Second: CC(C)c1cc(C(=O)NC2CCCCCC2)c2ccccc2n1
The activity (Tm shift, normalised) of the first is lower: -0.193% for the first, -0.159% for the second.

First: O=C(C[C@H]1CC[C@@H]2[C@H](COC[C@@H](O)CN2C(=O)Nc2ccc(C(F)(F)F)cc2)O1)NCCc1ccncc1
Second: CCNC(=O)Nc1ccc2c(c1)C(=O)N(C)[C@@H]1CC[C@H](CC(=O)NC3CCCCC3)O[C@H]1CO2
The activity (Tm shift, normalised) of the first is higher: -0.088% for the first, -0.109% for the second.

Compared with `CC(C)NC(=O)N1[C@H](CO)[C@H](c2ccccc2)C12CN(C(=O)Cc1ccccc1)C2`, `CN(C)CC(=O)N1[C@@H](CO)[C@H](c2ccccc2)C12CN(C(=O)c1cccc(F)c1)C2` is higher in activity (Tm shift, normalised): -0.087% for the first, 0.354% for the second.

Going from `CC(C)Oc1ccccc1C(=O)NC(CO)C(=O)O` (centres undefined) to `CC(C)NC(=O)N1[C@H](CNC(=O)CN(C)C)[C@@H](c2ccccc2)[C@@H]1CO`, the activity (Tm shift, normalised) falls from 42.8% to -0.154%.

Compared with `COCC(=O)N1CC2(C1)CN(C(=O)COC)[C@@H](CO)c1c2c2ccc(OC)cc2n1C`, `COc1ccc2c3c(n(C)c2c1)[C@@H](CO)NCC31CCN(CC2CCCC2)CC1` is lower in activity (Tm shift, normalised): -0.043% for the first, -0.076% for the second.

Going from `C[C@@H]1CN([C@H](C)CO)C(=O)c2cc(NC(=O)Cn3cnnn3)ccc2O[C@@H]1CN(C)C(=O)Nc1ccc2c(c1)OCO2` to `COc1ccc(S(=O)(=O)N(C)C[C@@H]2OCCCC[C@H](C)Oc3ccc(NC(=O)NC(C)C)cc3C(=O)N([C@@H](C)CO)C[C@@H]2C)cc1`, the activity (Tm shift, normalised) falls from 0.191% to -0.199%.

Compared with `O=S(=O)(N[C@@H]1CC[C@H](CCn2cc(-c3ccccc3F)nn2)O[C@H]1CO)c1ccc(F)cc1`, `C[C@@H]1CN([C@H](C)CO)S(=O)(=O)c2ccc(-c3ccncc3)cc2O[C@H]1CN(C)S(=O)(=O)c1ccccc1F` is lower in activity (Tm shift, normalised): 0.086% for the first, -0.04% for the second.

Compared with `O=S(=O)(Oc1ccccc1C(=S)N1CCOCC1)c1ccc(Cl)cc1`, `O=C(Cc1ccccc1Cl)N1CCOCC1` is lower in activity (Tm shift, normalised): 0% for the first, -0.495% for the second.

First: Cc1ccc(S(=O)(=O)c2nc(-c3cccs3)oc2NCc2cccnc2)cc1
Second: O=S(=O)(c1ccccc1)c1nc(-c2ccccc2)oc1NCCCN1CCOCC1
The activity (Tm shift, normalised) of the first is lower: 0.137% for the first, 0.296% for the second.

First: O=C(NCC1CC1)[C@@H]1[C@@H](CO)[C@@H]2Cn3c(ccc(-c4ccccc4)c3=O)[C@H]1N2C(=O)C1CC1
Second: CC=Cc1ccc2n(c1=O)C[C@H]1[C@H](CO)[C@@H](C(=O)NCCc3cn(C)cn3)[C@@H]2N1C(=O)CC (mixture of isomers)
The activity (Tm shift, normalised) of the first is higher: 0.292% for the first, -0.32% for the second.

Compared with `Cc1cc(C)cc(NC(=O)C2CCCN(S(=O)(=O)c3ccc4[nH]c(=O)ccc4c3)C2)c1` (centres undefined), `Cc1ccc(S(=O)(=O)N(C)C)cc1NC(=O)c1n[nH]c(=O)c2ccccc12` is higher in activity (Tm shift, normalised): -0.297% for the first, -0.104% for the second.

Compared with `CC1CCN(S(=O)(=O)c2ccc3c(c2)n(C)c(=O)n3C)CC1`, `CO[C@H]1CN(C)C(=O)c2cc(NC(=O)C3CCC3)ccc2OC[C@H](C)N(C)C[C@H]1C` is lower in activity (Tm shift, normalised): 0.113% for the first, -0.155% for the second.

Compared with `COCc1[nH]nc2c1C(c1ccccc1)N(c1ccccc1)C2=O` (centres undefined), `COc1ccc(CCNC(=O)c2c(C)nn(-c3ccccc3)c2Cl)cc1` is higher in activity (Tm shift, normalised): -0.061% for the first, 0.155% for the second.

Compared with `COc1ccccc1-c1ccc2c(c1)O[C@@H](CN(C)C(=O)Nc1ccccc1)[C@H](C)CN([C@@H](C)CO)S2(=O)=O`, `C[C@H](CO)N1C[C@H](C)[C@@H](CN(C)C(=O)C2CCCCC2)Oc2cc(C3=CCCC3)ccc2S1(=O)=O` is higher in activity (Tm shift, normalised): 0.048% for the first, 0.195% for the second.

First: CN1c2ccc(-c3cccc(C#N)c3)cc2[C@@H]2[C@@H](CCN2C(=O)C2CCC2)[C@@H]1CO
Second: CN(C)C(=O)c1ccc(-c2ccc([C@@H]3[C@@H](CO)N4CCCCN(CC5CC5)C[C@H]34)cc2)cc1
The activity (Tm shift, normalised) of the first is lower: -0.466% for the first, -0.109% for the second.

First: Cc1nc2sc3c(c2c(=O)n1NC(=O)CCl)CCCC3
Second: COc1ccc(NC(=O)CCNC(=O)Cn2cnc3sc4c(c3c2=O)CCCC4)cc1OC
The activity (Tm shift, normalised) of the first is higher: 0.109% for the first, 0.026% for the second.

Compared with `CC(=O)N1[C@@H](CO)[C@H](c2ccccc2)[C@@H]1CN(C)C(=O)CN1CCOCC1`, `C[C@@H](O)C#Cc1ccc([C@H]2[C@@H](CO)N3CCCCN(S(=O)(=O)c4ccccc4)C[C@@H]23)cc1` is lower in activity (Tm shift, normalised): 0.01% for the first, -0.117% for the second.

Going from `CCCOc1ccc(-c2c(C(=O)N/N=C/c3ccco3)nnn2-c2nonc2N)cc1` to `Nc1nonc1-n1nnc(C(=O)N/N=C/C2CCCCC2)c1-c1ccccc1`, the activity (Tm shift, normalised) rises from -0.098% to 0.34%.

Going from `Cc1cc(C)cc(OCC(=O)NC(C)c2ccccc2)c1` (centres undefined) to `COc1ccccc1CNC(=O)COc1ccc(C)nc1[N+](=O)[O-]`, the activity (Tm shift, normalised) rises from 0.179% to 0.224%.

First: CO[C@@H]1CN(C)C(=O)c2cc(NC(C)=O)ccc2OC[C@H](C)N(C(=O)CC2CC2)C[C@@H]1C
Second: CO[C@@H]1CN(C)C(=O)c2cc(NC(=O)c3ccccc3F)ccc2OC[C@H](C)N(C(C)=O)C[C@@H]1C
The activity (Tm shift, normalised) of the first is higher: 0.119% for the first, 0.052% for the second.

Going from `Cc1ccc(C(=O)NNC(=O)c2ccc3c(c2)OCCO3)cc1` to `O=C(COC(=O)c1ccc(O)cc1O)c1ccc2c(c1)OCCO2`, the activity (Tm shift, normalised) rises from -0.233% to 0.444%.

Going from `Cc1ccc(C(=O)N/C(=C/c2cccs2)C(=O)N2CCCCC2)cc1` to `O=C(NCC1CCCO1)/C(=C/c1ccc(Cl)cc1)NC(=O)c1ccccc1` (centres undefined), the activity (Tm shift, normalised) falls from 0.095% to -0.33%.

Compared with `Cc1ccc(S(=O)(=O)NCCC(=O)Nc2cccc(S(N)(=O)=O)c2)cc1C`, `Cc1ccnc(NC(=O)CCNS(=O)(=O)c2ccc(C)c(C)c2)c1` is higher in activity (Tm shift, normalised): -0.18% for the first, -0.078% for the second.

Compared with `CCC(=O)Nc1ccc2c(c1)C(=O)N(C)C[C@H](OC)[C@H](C)CN(C(=O)c1ccccc1F)[C@@H](C)CO2`, `C[C@@H]1CCCCO[C@@H](CN(C)C(=O)NC2CCCCC2)[C@H](C)CN([C@H](C)CO)C(=O)c2cc(NS(=O)(=O)c3ccc(Cl)cc3)ccc2O1` is higher in activity (Tm shift, normalised): 0.053% for the first, 0.906% for the second.

Compared with `CN(C(=O)c1cc2c(=O)n3ccccc3nc2s1)C1CCCCC1`, `C[C@H](CO)N1C[C@H](C)[C@H](CN(C)C(=O)NC2CCCCC2)Oc2c(NC(=O)C3CC3)cccc2C1=O` is lower in activity (Tm shift, normalised): -0.192% for the first, -0.273% for the second.

Going from `COC(=O)N/N=C/c1ccc(-c2ccc(Cl)c(Cl)c2)o1` to `O=C(OCC(=O)N1CCN(C(=O)c2ccco2)CC1)c1ccc(Cl)c(Cl)c1`, the activity (Tm shift, normalised) rises from -0.262% to -0.203%.

Compared with `Brc1cc(/C=N/n2cnnc2)oc1Br`, `C(=N\Nc1ccc2ccccc2n1)/c1ccc2c(c1)OCO2` is higher in activity (Tm shift, normalised): -0.235% for the first, 41.5% for the second.

Going from `O=C1c2ccccc2S(=O)(=O)c2cc(N3CCN(c4ccccn4)CC3)ccc21` to `O=C(NCCN1CCOCC1)c1ccc2c(c1)N(Cc1cccc(Cl)c1)C(=O)c1ccccc1S2(=O)=O`, the activity (Tm shift, normalised) falls from 0.041% to -0.426%.

Going from `O=C(OCC(=O)N1CCN(C(=O)c2ccco2)CC1)c1cccc(O)c1` to `C/C(=N\Nc1nc(N2CCOCC2)nc(N2CCOCC2)n1)c1ccc([N+](=O)[O-])cc1`, the activity (Tm shift, normalised) rises from 0.05% to 0.46%.

For `Cc1ccc(S(=O)(=O)N(C)C)cc1NC(=O)c1ccccc1Br`, the activity (Tm shift, normalised) was -0.075%.

For `O=C1C=C(c2ccccc2)CCC1`, the activity (Tm shift, normalised) was 43.9% (active).
In the case of `CC1(C)OC(=O)C(=CNC(CO)C(=O)O)C(=O)O1` (centres undefined), the activity (Tm shift, normalised) is reported as 43.2% (active).
With `S=C(Cc1ccc(Cl)cc1)N1CCOCC1` the activity (Tm shift, normalised) was 43.7% (active).
For `O=S(=O)(c1ccccc1)c1nc(-c2ccccc2F)oc1NCc1cccnc1`, the activity (Tm shift, normalised) was 44.2% (active).
In the case of `CC1CCN(S(=O)(=O)c2ccc3[nH]c(=O)ccc3c2)CC1`, the activity (Tm shift, normalised) is reported as 43.3% (active).
For `COc1ccc(C2c3c(C)nn(-c4ccccc4)c3NC(=O)N2c2ccccc2)cc1` (centres undefined), the activity (Tm shift, normalised) was 42.9% (active).
For `CC(C(=O)O)n1cnc2sc3c(c2c1=O)CCCC3` (centres undefined), the activity (Tm shift, normalised) was 43.5% (active).
For `C/C(COc1ccccc1)=N\NC(=O)c1nnn(-c2nonc2N)c1-c1ccc(C)cc1`, the activity (Tm shift, normalised) was 43.2% (active).
With `Cc1ccc(OCC(=O)NC(C)c2ccccc2)c([N+](=O)[O-])n1` (centres undefined) the activity (Tm shift, normalised) was 43.5% (active).
With `O=C(/C=C/c1ccc2c(c1)OCCO2)c1ccc(O)cc1` the activity (Tm shift, normalised) was 2.05% (active).
With `Cc1ccc(C(=O)N/C(=C/c2cccs2)C(=O)NCC2CCCO2)cc1` (centres undefined) the activity (Tm shift, normalised) was 42.9% (active).
With `Cc1ccc(S(=O)(=O)NCCC(=O)Nc2ccc(C)c(Cl)c2)cc1C` the activity (Tm shift, normalised) was 1.75% (active).
In the case of `CN(c1ccc2nc3ccccc3c(=O)n2n1)C1CCCCC1`, the activity (Tm shift, normalised) is reported as 43.9% (active).
With `Clc1cc(-c2ccc(/C=N/n3cnnc3)o2)ccc1Br` the activity (Tm shift, normalised) was 43.6% (active).
`O=C(c1ccc2c(c1)N(Cc1ccc(F)cc1)C(=O)c1ccccc1S2(=O)=O)N1CCN(c2ccccn2)CC1` was tested, and the activity (Tm shift, normalised) was 44.2% (active).
In the case of `CN(c1ccccc1)S(=O)(=O)c1cc(C(=O)OCC(=O)N2CCN(C(=O)c3ccco3)CC2)ccc1Cl`, the activity (Tm shift, normalised) is reported as 43.1% (active).
With `CN(C)c1ccc(/C=N/Nc2cc(N3CCOCC3)nc(N3CCOCC3)n2)cc1` the activity (Tm shift, normalised) was 43.5% (active).
In the case of `CC(=O)c1c(C)[nH]c(C(=O)Nc2cc(S(=O)(=O)N(C)C)ccc2C)c1C`, the activity (Tm shift, normalised) is reported as 43.3% (active).
